Reference: PubChem BioAssay AID1224852 (National Center for Advancing Translational Sciences (NCATS), 2016)
Results filed as inconclusive are left out. Active and inactive are the calls of the source. The call rests on the fitted dose curve; in most records, active means well fitted curve in the direction sought with a large enough effect (not every such curve was filed as active); inconclusive means small, poorly fitted or top-dose-only effect, or effect the other way, or another doubt; inactive means no such curve, though single readings can be large or run the other way.

assay: Cell viability assay for measurement of the protective activity of small molecules against cell death caused by Zika virus infection in human neural progenitor cells (hNPCs); settings: hNPC ZIKV-induced death protection, ATP luminescence, 72 h; series mostly up to 46.1 µM
How it was run: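 Luminescent ATP content after 72 h ZIKV infection (2 FFU/cell) of hNPCs, compounds added 1 h before virus. Protection expressed as percent inhibition of the infection-induced drop in cell viability.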

| Compound | outcome |
| --- | --- |
| O=C(Oc1ccccc1)c1cccc(C(=O)Oc2ccccc2)c1 | inactive |
| c1ccc(CCNc2nc(-c3ccccc3)cs2)cc1 | inactive |
| CC(C(=O)O)c1ccc(C(=O)c2cccs2)cc1 (stereo not given) | inactive |
| CN1CCN(c2cc3c(nn2)Oc2ccccc2N3C)CC1 | inactive |
| CCOCCOC(=O)/C=C/c1ccc(OC)cc1 | inactive |
| CC(C(=O)O)c1ccc(-c2ccccc2)c(F)c1 (stereo not given) | inactive |
| COc1cccc(-c2cc(=O)c3ccccc3o2)c1N | inactive |
| CCN1/C(=C/C=C/c2sc3ccccc3[n+]2CC)Sc2ccccc21 | inactive |
| CCCSc1ccc2nc(NC(=O)OC)[nH]c2c1 | inactive |
| C/C(=N\O)c1ccc(OCC(=O)N2CCCCC2)cc1 | inactive |
| CC(=O)OC(C)OC(=O)C(C)c1ccc(-c2ccccc2)c(F)c1 (stereo not given) | inactive |
| Cc1nc(N)sc1-c1ccnc(Nc2ccc(N3CCOCC3)cc2)n1 | inactive |
| CC(C)Oc1ccc2c(=O)c(-c3ccccc3)coc2c1 | inactive |
| CC(C)(C)OC(=O)CN(Cc1ccc(Cl)cc1)Cc1ccc([N+](=O)[O-])s1 | inactive |
| CC(C)c1ccc2oc3nc(N)c(C(=O)O)cc3c(=O)c2c1 | inactive |
| COc1ccc(C=CC(=O)Nc2ccccc2C(=O)O)cc1OC | inactive |
| Oc1ccc(/C=C/c2cc(O)cc(O)c2)cc1 | inactive |
| O=C1c2ccccc2C(=O)c2c(NCCc3ccc(O)cc3)ccc(NCCc3ccc(O)cc3)c21 | inactive |
| C[C@@H](N)c1ccc(C(=O)Nc2ccnc3[nH]ccc23)cc1 | inactive |
| Nc1ncnc2c1ncn2[C@@H]1O[C@@H](CO)[C@H](O)[C@H]1O | inactive |
| c1ccc2[nH]c(-c3cscn3)nc2c1 | inactive |
| COc1cccc(-c2ccc(NC(=O)C3=C(C(=O)O)CCC3)c(F)c2)c1 | inactive |
| O=C1c2ccccc2-[n+]2ccc3c([nH]c4ccccc43)c21 | inactive |
| Cc1c(C(=O)O)c(O)cc2c1C(=O)c1c(O)c([C@@H]3O[C@H](CO)[C@@H](O)[C@H](O)[C@H]3O)c(O)c(O)c1C2=O | inactive |
| Cc1nc(-c2ccc(OCC(C)C)c(C#N)c2)sc1C(=O)O | inactive |
| Nc1cc(C(F)(F)F)ccc1S | inactive |
| CC(=O)Oc1ccccc1C(=O)Nc1ncc([N+](=O)[O-])s1 | inactive |
| CCCCCCOc1ccccc1C(N)=O | inactive |
| O=C(O)c1ccccc1Nc1cccc(C(F)(F)F)c1 | inactive |
| O=C(C=CC=Cc1ccc2c(c1)OCO2)N1CCCCC1 | inactive |
